The source of these data is paper PMC9838217, “Structure of SALL4 zinc finger domain reveals link between AT-rich DNA binding and Okihiro syndrome”.

Common to all, as to experiment: HT-SELEX; high values mean tight binding
What all share (details): protein: recombinant; vector His6-GST; dsDNA, one strand shown

Assay [1] deals with T1, SALL4 ZFC4 WT (HT-SELEX) (Mus musculus, UniProt Q8BX22 870-940).
T1 sequence: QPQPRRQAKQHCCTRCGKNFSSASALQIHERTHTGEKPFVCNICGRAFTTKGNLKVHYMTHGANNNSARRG
The gist of the method: (§1)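 Up to 6 cycles of selection were run in triplicate. In each, purified recombinant mouse SALL4 zinc finger cluster 4 (residues 870–940, 1 µg) was incubated with library DNA (1.5 µg first cycle, 200 ng later) in 100 µl of 10 mM Tris–HCl pH 7.5, 50 mM NaCl, poly(dI-dC), DTT for 10 min at room temperature, then complexes were captured on Ni2+ beads, washed and PCR-amplified; final pools were MiSeq-sequenced and scanned for 6-mers. Binding signal is each canonical k-mer's read fraction as fold change versus the initial random library.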

The target of assay [2] is T2, SALL4 ZFC4 R900W (HT-SELEX) (Mus musculus, UniProt Q8BX22 870-940, R900W).
T2 sequence: T1 sequence with R31W
Summed up:
as §1

For assay [3], the target named is T3, SALL4 ZFC4 G921D (HT-SELEX) (Mus musculus, UniProt Q8BX22 870-940, G921D).
T3 sequence: T1 sequence with G52D
Summed up:
as §1

Where a chain is given by its changes, count along the chain named.

On to CGGTAC, for which the binding signal turned out to be 0.362 ± 0.0117 fold-change vs cycle 0 in assay [1], 0.437 ± 0.0232 fold-change vs cycle 0 in assay [2] and 0.552 ± 0.049 fold-change vs cycle 0 in assay [3].

GTGCAA: the values for the binding signal in assay [1], in assay [2] and in assay [3] were 0.539 ± 0.0349 fold-change vs cycle 0, 0.616 ± 0.0276 fold-change vs cycle 0 and 0.721 ± 0.0304 fold-change vs cycle 0, respectively.

Turning to AACGTG, the binding signal in assay [1] was determined as 0.697 ± 0.0529 fold-change vs cycle 0; in assay [2], 0.827 ± 0.0416 fold-change vs cycle 0; in assay [3] it was 0.87 ± 0.0436 fold-change vs cycle 0.

For GATACA, the binding signal in assay [1] worked out at 1.33 ± 0.0706 fold-change vs cycle 0; in assay [2] it was 1.39 ± 0.0615 fold-change vs cycle 0; in assay [3], 1.37 ± 0.0715 fold-change vs cycle 0.

Take ACGTCC: the results for the binding signal in assay [1], in assay [2] and in assay [3] were 0.359 ± 0.021 fold-change vs cycle 0, 0.454 ± 0.0124 fold-change vs cycle 0 and 0.562 ± 0.0557 fold-change vs cycle 0, respectively.

As for AATCTG, the binding signal in assay [1] was determined as 1.22 ± 0.0563 fold-change vs cycle 0; in assay [2] it was 1.28 ± 0.0883 fold-change vs cycle 0; in assay [3], 1.25 ± 0.0941 fold-change vs cycle 0.

For the sequence GTTCGA, the binding signal in assay [1] was found to be 0.639 ± 0.0126 fold-change vs cycle 0; in assay [2], 0.724 ± 0.0149 fold-change vs cycle 0; in assay [3] it was 0.821 ± 0.0291 fold-change vs cycle 0.

On to CCAACG, for which the binding signal in assay [1] is 0.347 ± 0.0246 fold-change vs cycle 0; in assay [2], 0.388 ± 0.0249 fold-change vs cycle 0; in assay [3], 0.505 ± 0.0781 fold-change vs cycle 0.

Regarding GAGAAA, the values for the binding signal in assay [1], in assay [2] and in assay [3] were 1.28 ± 0.0744 fold-change vs cycle 0, 1.39 ± 0.0816 fold-change vs cycle 0 and 1.29 ± 0.0905 fold-change vs cycle 0, respectively.

Turning to GTTGAA, the values for the binding signal in assay [1], in assay [2] and in assay [3] were 1.18 ± 0.0583 fold-change vs cycle 0, 1.34 ± 0.0591 fold-change vs cycle 0 and 1.3 ± 0.109 fold-change vs cycle 0, respectively.

As to CGAGAA, the binding signal was found to be 0.725 ± 0.0428 fold-change vs cycle 0 in assay [1], 0.818 ± 0.0294 fold-change vs cycle 0 in assay [2] and 0.857 ± 0.0383 fold-change vs cycle 0 in assay [3].

Consider CCCTAC, for which the binding signal in assay [1] stood at 0.441 ± 0.0346 fold-change vs cycle 0; in assay [2] it was 0.512 ± 0.0309 fold-change vs cycle 0; in assay [3], 0.603 ± 0.047 fold-change vs cycle 0.

Consider CTAGAC, for which the binding signal amounted to 0.775 ± 0.0462 fold-change vs cycle 0 in assay [1], 0.888 ± 0.0389 fold-change vs cycle 0 in assay [2] and 0.932 ± 0.00894 fold-change vs cycle 0 in assay [3].

As to CTGCAG, the binding signal came to 0.318 ± 0.0345 fold-change vs cycle 0 in assay [1], 0.373 ± 0.0324 fold-change vs cycle 0 in assay [2] and 0.467 ± 0.0711 fold-change vs cycle 0 in assay [3].

For CCTCAA, the binding signal in assay [1] was determined as 0.759 ± 0.0289 fold-change vs cycle 0; in assay [2], 0.864 ± 0.0329 fold-change vs cycle 0; in assay [3], 0.951 ± 0.0279 fold-change vs cycle 0.

Turning to GCTTCA, the binding signal turned out to be 0.635 ± 0.0338 fold-change vs cycle 0 in assay [1], 0.769 ± 0.0139 fold-change vs cycle 0 in assay [2] and 0.8419 ± 0.0056 fold-change vs cycle 0 in assay [3].

Turning to GGGATA, the binding signal in assay [1] stood at 0.88 ± 0.0566 fold-change vs cycle 0; in assay [2], 0.967 ± 0.0568 fold-change vs cycle 0; in assay [3], 0.94 ± 0.0469 fold-change vs cycle 0.

Consider AGTTCC, for which the binding signal was 0.848 ± 0.0309 fold-change vs cycle 0 in assay [1], 0.972 ± 0.0535 fold-change vs cycle 0 in assay [2] and 0.98 ± 0.0319 fold-change vs cycle 0 in assay [3].

In the case of AGGTTA, the binding signal in assay [1] worked out at 1.49 ± 0.0813 fold-change vs cycle 0; in assay [2] it was 1.57 ± 0.127 fold-change vs cycle 0; in assay [3], 1.44 ± 0.162 fold-change vs cycle 0.

AGTTGA: the values for the binding signal in assay [1], in assay [2] and in assay [3] were 1.26 ± 0.0298 fold-change vs cycle 0, 1.43 ± 0.0288 fold-change vs cycle 0 and 1.37 ± 0.0654 fold-change vs cycle 0, respectively.

On to CCATGA, for which the binding signal was 0.874 ± 0.0255 fold-change vs cycle 0 in assay [1], 0.938 ± 0.011 fold-change vs cycle 0 in assay [2] and 1.01 ± 0.0502 fold-change vs cycle 0 in assay [3].

Take AAGTAC: the binding signal in assay [1] came out at 1.23 ± 0.0679 fold-change vs cycle 0; in assay [2], 1.37 ± 0.0898 fold-change vs cycle 0; in assay [3], 1.31 ± 0.0947 fold-change vs cycle 0.

GTTCAA: the results for the binding signal in assay [1], in assay [2] and in assay [3] were 1.2 ± 0.0638 fold-change vs cycle 0, 1.34 ± 0.0679 fold-change vs cycle 0 and 1.3 ± 0.0535 fold-change vs cycle 0, respectively.

For CGTAGC, the binding signal in assay [1] was 0.305 ± 0.0314 fold-change vs cycle 0; in assay [2] it was 0.356 ± 0.00868 fold-change vs cycle 0; in assay [3], 0.479 ± 0.0718 fold-change vs cycle 0.

As to ACTTTA, the binding signal in assay [1] came out at 1.93 ± 0.117 fold-change vs cycle 0; in assay [2] it was 1.99 ± 0.146 fold-change vs cycle 0; in assay [3] it was 1.75 ± 0.227 fold-change vs cycle 0.

For GTCCCA, the binding signal worked out at 0.392 ± 0.0166 fold-change vs cycle 0 in assay [1], 0.464 ± 0.0186 fold-change vs cycle 0 in assay [2] and 0.563 ± 0.0717 fold-change vs cycle 0 in assay [3].

On to AAAATT, for which the binding signal was 3.32 ± 0.292 fold-change vs cycle 0 in assay [1], 2.14 ± 0.119 fold-change vs cycle 0 in assay [2] and 1.94 ± 0.175 fold-change vs cycle 0 in assay [3].

Take TATCGA: the binding signal is 1.23 ± 0.0345 fold-change vs cycle 0 in assay [1], 1.2 ± 0.0508 fold-change vs cycle 0 in assay [2] and 1.22 ± 0.03 fold-change vs cycle 0 in assay [3].

On to CCTGAC, for which the binding signal in assay [1] is 0.451 ± 0.0407 fold-change vs cycle 0; in assay [2] it was 0.547 ± 0.0213 fold-change vs cycle 0; in assay [3], 0.654 ± 0.0358 fold-change vs cycle 0.

In the case of CAAGCA, the binding signal was 0.6412 ± 0.00497 fold-change vs cycle 0 in assay [1], 0.724 ± 0.0186 fold-change vs cycle 0 in assay [2] and 0.814 ± 0.0122 fold-change vs cycle 0 in assay [3].
